AmpC inh detg: inhibitors of E. coli AmpC beta-lactamase with detergent | P00811 | AmpC hydrolysis of nitrocefin, absorbance 480 nm, 0.01% Triton | 370,000 tested, 0.041% active | AID 485294 | Potency, µM (series often up to 114 µM), for inactives: top-dose activity change, negative = inhibition, most hits filed as inhibitors;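 also: potency is read from the fitted curve at half-maximal effect; 0% = no-compound wells and -100% = no-enzyme wells; nearly all actives have a fitted effect of over 25% in size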
Target sequence (P00811 whole entry, looked up): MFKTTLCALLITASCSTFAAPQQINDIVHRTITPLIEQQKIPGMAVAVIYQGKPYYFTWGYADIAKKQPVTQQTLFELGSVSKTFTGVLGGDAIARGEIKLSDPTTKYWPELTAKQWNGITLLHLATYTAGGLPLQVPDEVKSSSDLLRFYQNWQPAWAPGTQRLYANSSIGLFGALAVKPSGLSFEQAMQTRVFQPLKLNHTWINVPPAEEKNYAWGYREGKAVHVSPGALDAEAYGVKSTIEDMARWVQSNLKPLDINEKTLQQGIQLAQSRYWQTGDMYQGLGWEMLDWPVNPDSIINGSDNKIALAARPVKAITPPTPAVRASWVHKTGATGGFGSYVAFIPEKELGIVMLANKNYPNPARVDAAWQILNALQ
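20 mM phosphate pH 7.0 + 0.01% (detergent screen) or 0.0001% Triton X-100; 5.3 nM AmpC reagent; cpd preinc 15 min RT; nitrocefin (800 uM stock) to start; A480 q20 s × 4 min; Activity was normalised to no-enzyme and no-compound control wells.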
CHX counter: affects cycloheximide protein synthesis inhibition readout, counter-screen | AID 2314 | cell reporter, cycloheximide protein synthesis inhibition counterscreen | 300,000 tested, 12% active | max response, %; in the data active = max response mostly above about 13%, no sharp cut-off; inactive = mostly below about 14%; also: read at 38.3 µM for the half of the compounds with a filed dose; 0% is about no effect
Shiga toxin inh: blocks Shiga toxin action in Vero cells. Vero cells, Shiga toxin protein synthesis inhibition reporter. inhibition, % at 38.7 µM. 290,000 tested, 9.2% active. AID 2315; in the data active = inhibition mostly above about 28%, no sharp cut-off; inactive = mostly below about 43%; also: 0% is about no effect
AmpC no deterg: AmpC beta-lactamase inhibition without detergent; Potency, µM (doses to about 57.1 µM), without a hit: top-dose activity change, negative = inhibition, most hits filed as inhibitors; AmpC nitrocefin hydrolysis, absorbance 480 nm, 0.0001% Triton; P00811; 330,000 tested, 0.52% active;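 also: potency is read from the fitted curve at half-maximal effect; plate controls were no compound for no effect and no enzyme for full effect; nearly all actives have a fitted effect of over 20% in size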
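AmpC (5.3 nM in the dispensed reagent) in 20 mM phosphate pH 7.0 with 0.01% (detergent screen) or 0.0001% Triton X-100 was preincubated with compounds for 15 min at room temperature. Nitrocefin was then added from an 800 uM solution, and hydrolysis was followed at 480 nm.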
NS1 inh: inhibitors of influenza NS1 protein function. 270,000 tested, 0.4% active. Potency, µM (highest dose often 46.1 µM), for inactives: at the top dose activity, positive = more growth. AID 2326; calls by dose curve; also: potency is read from the fitted curve at half-maximal effect; actives are rising curves; nearly all actives have a fitted effect of over 50% in size
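S. cerevisiae expressing influenza A NS1, grown in glucose, washed, then diluted 1:100 into pH 6.0 -URA galactose medium with 23 nl compound. Growth recovery read as OD600; NS1-free strain serves as control.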
* = called active by the depositor; ? = inconclusive; · = not tested or not shown; + = active, no number; [ ] = dose if it differs, or a comment. Shown is part of a subset that was picked to be rich in hits. Unless noted, calls follow the shape of the dose curve; as a rule, active = well fitted curve in the direction sought with a large enough effect; inconclusive = small, poorly fitted or top-dose-only effect, or another doubt; inactive = no such curve, though single readings can be large; an effect the other way counts as inactive or inconclusive.

SMILES	AmpC inh detg	CHX counter	Shiga toxin inh	AmpC no deterg	NS1 inh
COc1ccc(C(=O)NNc2ncnc3c2cnn3-c2ccc(C)cc2C)cc1	-10%	·	·	·	·
O=C(O)/C=C/C(=O)Nc1ccc(OCc2ccccc2)cc1	0%	19*	54	-22%	4%
Cc1nn(CCOc2ccccc2)c(=O)n1-c1ccccc1	-7%	29*	38*	-16%	-11%
COc1cc(/C=N/N2CCN(c3ccccc3OC)CC2)ccc1O	-2%	26*	+	18%	3%
O=C(Nc1cccnc1)c1ccc(COc2ccccc2Cl)o1	-11%	10	-5	-15%	-69%
O=c1c2c(nc3c(-c4ccc(Cl)cc4)c[nH]n13)CCCC2	-3%	1	4	-46%	-15%
O=C(OCc1nnc(-c2ccccc2)o1)c1cc(=O)c2ccccc2o1	-3%	26*	36	-22%	-16%
COc1ccc(CC(=O)OCc2nnc(-c3ccccc3)o2)cc1	2%	11	26	-9%	·
O=C(c1ccc2c(c1)OCO2)C1CCCN(C(=O)Nc2ccc(F)cc2F)C1 (stereo unspecified)	0%	18*	18	-6%	-9%
CCN(Cc1ccccc1)C(=O)c1nc(-c2cccc(F)c2)n2c1CCCCC2	-6%	·	·	·	·
Cc1noc(C)c1COc1cccc(C(=O)Nc2ccc3c(c2)OCO3)c1	3%	28*	61*	-25%	·
O=P(O)(O)OC(CO)CO	·	-2	-10	·	·
C(=N\Nc1ncnc2nc[nH]c12)/c1cccs1	0%	41*	111*	-13%	·
COc1cc(C(CCN2CCCC2)c2c(OC)cc(OC)c3c2OC(=O)CC3c2ccc(N(C)C)cc2)cc(OC)c1OC (stereo unspecified)	·	-5	-10	·	·
COC(=O)c1ccc(NC(=O)c2ccc(NS(=O)(=O)c3cccc4cccnc34)cc2)cc1	2%	-5	2	-42%	0%
CCOC(=O)c1ccc(NC(=O)c2cc3c(s2)CCC3)cc1	?	39*	54*	-16%	-4%
Cc1nc2ccc(NC(=O)c3cc(Cl)ccn3)cc2s1	-3%	62*	82*	29%	1%
CC(=O)O[C@H]1[C@H](O)[C@H](Oc2c(O)c(C)c3c4c2[C@@H](C)CC[C@@H]4[C@@H](C)C[C@H]3C=C(C)C)O[C@@H](C)[C@H]1O	·	·	·	202%	·
COCC(=O)Nc1c(C(=O)Nc2ccc3c(c2)OCO3)oc2ccccc12	-10%	7	11	-21%	8%
O=C(Nc1ccc2[nH]ncc2c1)c1ccccc1Cl	-8%	16*	22	-33%	-2%
Cc1ccn2cc(-c3cccc([N+](=O)[O-])c3)nc2c1	-2%	30*	25	?	-3%
Cc1ccc(OCCOc2ccc(Cl)cc2Cl)c([N+](=O)[O-])n1	-1%	52*	106*	-17%	-5%
NC(=O)CSc1nc2ccc([N+](=O)[O-])cc2[nH]1	8%	0	-13	-23%	·
FC(F)(F)c1ccc2c(c1)nc1n2CCCC1	3%	22*	13	-4%	-174%
O=C(Nc1nnc(C2CC2)s1)C1Cc2ccccc2CN1S(=O)(=O)c1cccs1 (stereo unspecified)	-9%	17*	75*	-20%	-15%
SMILES	AmpC inh detg	CHX counter	Shiga toxin inh	AmpC no deterg	NS1 inh
CCC(CC)=NNc1cccc([N+](=O)[O-])c1	-1%	-3	11	-34%	15%
O=C(/C=C/c1c(Cl)cccc1Cl)NCc1ccco1	-15%	13	-8	-17%	1%
O=C(/C=C/c1ccco1)Nc1cccc2cccnc12	-13%	61*	119*	-58%	2%
COC(=O)c1cc(NC(=O)C2(S(=O)(=O)c3ccc(C)cc3)CC2)cc(C(=O)OC)c1	?	-3	-2	65%	18%
O=C(Nn1c(SCc2ccc(F)cc2)nc2ccsc2c1=O)c1ccccc1	9%	28*	19	-9%	21%
CCOc1ccc(N=Nc2c(C)noc2C)cc1	3%	28*	41	-8%	·
COc1ccc(S(=O)(=O)N2CCCOC2CNC(=O)C(=O)NCCCN2CCOCC2)cc1 (stereo unspecified)	-4%	1	-9	49%	1%
Cc1c(Cl)cccc1N1C(=O)CC(NNC(=O)c2cccs2)C1=O (stereo unspecified)	?	20*	18	-45%[11.4 µM]	·
Fc1ccccc1CCNCc1cccc2ccccc12	6%	18*	26	2%	-1%
O=C(Nc1ccc(S(=O)(=O)N2CCCCCC2)cc1)c1ccco1	0%	23*	40*	-24%	-18%
CCCCNC(=O)Nc1nnc(-c2ccccc2)o1	1%	29*	13	-14%	-10%
CCOCCCNC(=O)C1CCN(Cc2ccc(OCc3ccccc3)c(OC)c2)CC1	-9%	18*	95	37%	-17%
O=C(Nc1ccc(F)cc1)Nc1cccnc1	-11%	-3	23	-7%	0%
Cc1ccc(C(=O)NC(=S)Nc2cccc(-c3nc4ccccc4s3)c2)cc1	-4%	27*	60*	-10%	3%
Cc1cccc(NC(=O)CC(C)(C)C)c1	-13%	1	-5	-11%	-1%
CC(=O)c1ccc(OCc2cc(C(=O)N(C)Cc3ncc(C)[nH]3)no2)cc1	2%	3	-6	10%	-3%
C(=C\c1ccc(/C=C/c2ccccc2)nn1)/c1ccccc1	-7%	2	-2	-21%	1%
CCOc1ccc(NC(=O)CC2C(=O)N(c3ccc(OC)cc3)C(=S)N2Cc2ccccn2)cc1 (stereo unspecified)	-12%	6	-2	125%	·
CN(/N=C/c1ccc2c(c1)OCO2)c1ccccc1	?	95*	127*	-24%	-12%
CC(C)(C)c1ccc(NC(=O)Nc2ccc(OCC(=O)N3CCOCC3)cc2)cc1	1%	35*	93*	137%	·
Cc1ccc(C(=O)COC(=O)c2cc(-c3ccccc3)nc3ccccc23)cc1C	7%	·	·	·	·
O=C(CSc1nc(O)c(C2CCCCC2)c(=O)[nH]1)NCC1CCCO1 (stereo unspecified)	-1%	29*	66*	-38%	10%
COc1ccc(/C=C/C(=O)NC(=S)N2CCN(c3ccccn3)CC2)cc1	3%	19*	56*	-22%	-1%
CN1CCN(CC(=O)Nc2ccc(OCc3ccccc3)cc2)CC1	-2%	36*	64	17%	-6%
CCc1ccc(-c2ccc3nnc(SCC(N)=O)n3n2)cc1	1%	-1	9	6%	0%
SMILES	AmpC inh detg	CHX counter	Shiga toxin inh	AmpC no deterg	NS1 inh
O=C(NCCNc1ccc([N+](=O)[O-])cc1)c1cccs1	?	1	·	-29%	4%
COc1ccc(CN(C(=O)c2ccc(C)cc2)C2CCS(=O)(=O)C2)cc1 (stereo unspecified)	-14%	1	1	14%	-4%
CC1CCc2[nH]c3ccc(C(=O)N(C)CC(=O)Nc4ccccc4Br)cc3c2C1 (stereo unspecified)	-1%	·	·	28µM*	·
CCC(c1nnnn1CC1CCCO1)N(CCN1CCOCC1)Cc1cc2cc(C)ccc2[nH]c1=O (stereo unspecified)	5%	5	14	45%	2.2µM*
O=C(NC1(C(F)(F)F)N=C(c2ccccc2)N(C2CCCCC2)C1=O)c1ccc(F)cc1 (stereo unspecified)	-1%	·	·	·	·
O=C(NCCO)c1cc2ccccc2c(=O)s1	-7%	8	40	-12%	-8%
Cc1c(-c2ccccc2)nnn1-c1ccc(F)cc1F	-9%	45*	73*	-19%	-38%
O=C(N/N=C\c1ccc2c(c1)OCO2)c1cncc(Br)c1	3%	23*	60*	-12%	-12%

Screening data from PubChem BioAssay.
